# Measured values taken from PubChem BioAssay AID463173 (ICCB-Longwood Screening Facility, Harvard Medical School, 2010).
# Screen size: about 52,000 compounds; about 1,700 (3.3%) were called active. What follows is part of a selection rich in actives, with near analogues and random picks from the rest. Unmarked numbers belong to inactive results. Rule as the data show it: active = survival mostly below about 52% (no sharp cut-off); inactive = mostly above about 56%.
# Test system: Wild type
# Experiment: S. aureus survival, RN4220 and DeltatarO strains – OD600, teichoic acid synthesis inhibitors, primary screen (AID 463173)
# Conditions: S. aureus RN4220 wild type/DeltatarO growth, OD600, 18 h, active compounds read low, screened at 18.75 µg/mL (by protocol)
row,SMILES,survival
1,Cc1ccccc1NC(=O)c1ccc(NC(=O)N2CCSc3ncccc32)cc1,-4% (active)
2,Cc1ccc(C)c(N2CCN(c3nc4ccccc4c(=O)n3-c3ccccc3)CC2)c1,10% (active)
3,CC(=O)N1CCc2cc(S(=O)(=O)NC(Cc3ccccc3)C(=O)Nc3ccc(Cl)cc3)ccc21 (stereo not given),89%
4,CC(=O)N1CCc2cc(Br)cc(S(=O)(=O)CCC(=O)N3CCN(c4cccc(C)c4C)CC3)c21,77%
5,CCOC(=O)c1oc2c(c1C)-c1nn(Cc3ccc(Cl)cc3)cc1CC2,2% (active)
6,CC(C)CCNC(=O)c1cccc(-n2cnc3cccnc32)c1,136%
7,CC(C)n1nnnc1SCC(=O)OC1CCCCC1,127%
8,CCc1ccc(NC(=O)CSc2nc(=O)n(Cc3ccncc3)c3c2CCC3)cc1,80%
9,O=C(c1cc(-c2cccc(Cl)c2)on1)N1CCCCC1,66%
10,CN(C(=O)c1ccc2c(c1)N(Cc1cccc(Cl)c1)C(=O)c1ccccc1S2=O)C1CCCCC1 (stereo not given),95%
11,CC(=O)N1CCCC1c1nc2ccccc2n1Cc1cccc(C)c1 (stereo not given),85%
12,CSc1ncc(C(=O)Nc2ccc(F)cc2F)c(-c2ccccc2)n1,73%
13,O=S(=O)(Nc1nc2n(n1)C(c1ccc(F)cc1)C=C(c1ccc(Cl)cc1)N2)c1ccccc1 (stereo not given),57%
14,Cc1ccc(NC(=O)C(Cc2c[nH]c3ccccc23)NC(=O)OCC(C)C)cc1 (stereo not given),54%
15,CN1C(=O)Cc2cc(S(=O)(=O)CCC(=O)N3CCN(c4cccc(Cl)c4)CC3)ccc21,83%
16,Cc1nc2ccccc2n1C(C)c1ccccc1 (stereo not given),111%
17,COc1ccc(N2CC(NC(=O)CCCc3ccccc3)CC2=O)cc1 (stereo not given),0% (active)
18,CCc1ccc(CNC(=O)CN2C(=O)CSc3c2c(C)nn3-c2ccccc2)cc1,125%
19,CCCCN(CCCNC(=O)c1c(C)oc2nc[nH]c(=O)c12)Cc1ccccc1,71%
20,COc1ccc(-n2ncc3c(NC4CCCC4)ncnc32)cc1,129%
21,Cc1ccc2sc(N(Cc3cccnc3)C(=O)CCOc3ccccc3)nc2c1C,63%
22,C=CCN(CC=C)C(=S)Nc1ccc2nc(C)c(C)nc2c1,110%
23,Cc1ccnc(NC(c2cc(C)ccc2O)c2ccc3cccnc3c2O)c1 (stereo not given),3% (active)
24,CCOc1ccc(N2CC(NC(=O)CCc3ccccc3)CC2=O)cc1 (stereo not given),78%

row,SMILES,survival
1,CCCOc1ccc(CNC(=O)C2CCN(c3nc4ccccc4nc3C(F)(F)F)CC2)cc1,59%
2,Cn1cc(-c2cc3n(n2)CCC(=O)N3CCCC(=O)Nc2ccccc2Cl)c2ccccc21,-6% (active)
3,Cc1nc2nc(NC(=O)CC(C)C)[nH]n2c(=O)c1Cc1ccccc1,110%
4,CCC(C)(C)n1nnnc1C(c1ccccc1OC)N1CCN(C(=O)c2ccco2)CC1 (stereo not given),105%
5,Cn1cc(S(=O)(=O)c2cccc(Cl)c2)c(=O)c2cc(F)c(N3CCN(c4ccc(F)cc4)CC3)cc21,81%
6,Cc1ccc2nc(-c3ccc(O)cc3)c(Nc3ccc(Cl)cc3)n2c1,69%
7,COc1ccc2c(Sc3ccc(Cl)cc3)c(C(=O)NCCCN3CCCCC3)[nH]c2c1,-1% (active)
8,CCOC(=O)c1cnc2c(ccc3ccccc32)c1Nc1ccccc1OCC,109%
9,CC(=O)Nc1ccc(NC(=O)C2CCN(c3c(NC(C)=O)c(C)nn3-c3ccccc3)CC2)cc1,63%
10,CCCN1CCN(c2nnc(-n3cccc3C(=O)Nc3cc(Cl)ccc3C)s2)CC1,82%
11,COCCNC(=O)CSc1nnc(-c2ccc(OC)c(OC)c2)c(-c2ccc(OC)c(OC)c2)n1,68%
12,O=C(CCn1ccc2cc(S(=O)(=O)N3CCCC3)ccc21)NCc1cccc(Cl)c1,-1% (active)
13,COc1ccc(C)cc1NC(=O)Cn1c(=O)cc(C)c2c(C)nn(C)c21,68%
14,CCCCN(CCCC)CC(O)Cn1cc(/C=C/C(=O)c2ccccc2)c2ccccc21 (stereo not given),18% (active)
15,Cc1cc(C)n(-c2nc3cc(Cl)ccc3nc2N2CCN(c3ccccc3F)CC2)n1,68%
16,O=S1(=O)c2ccccc2N(Cc2ccccc2Cl)c2ccccc21,80%
17,CCS(=O)(=O)N1CCc2cc(C(=O)NC(C)c3ccccc3)ccc21 (stereo not given),90%
18,CC(C)CCNC(=O)CN1C(=O)CCn2nc(-c3cn(C)c4ccccc34)cc21,87%
19,COCCn1c(SCC(=O)Nc2sc(C)c(C)c2C#N)nnc1C(C)C,103%
20,COc1cccc(-c2nnc(SCC(=O)N3c4ccccc4Sc4ccccc43)o2)c1,11% (active)
21,Cc1ccc(S(=O)(=O)C2(C(=O)Nc3ccc(C)c(Cl)c3)CC2)cc1,4% (active)
22,Cc1ccc(CCNC(=O)C2COc3ccccc3C2)cc1 (stereo not given),88%
23,Cc1c(Cl)cccc1NC(=O)c1ccc2snnc2c1,106%
24,COc1ccc(CCNc2nc(-c3ccc(OC)c(OC)c3)cc(C(F)(F)F)n2)cc1OC,0% (active)

row,SMILES,survival
1,CCCC(O)c1nc2ccccc2n1CCCOc1ccc(Cl)cc1 (stereo not given),97%
2,COc1ccccc1C(=O)Nc1ccccc1C(=O)OCc1cc(=O)n2c(C)csc2n1,131%
3,COc1cccc(CN2C(=O)c3ccccc3Sc3ccc(C(=O)OCc4ccco4)cc32)c1,72%
4,Cc1cc(Nc2cccc(C(F)(F)F)c2)nc2ccc(NC(=O)Cc3ccc(Cl)cc3)cc12,78%
5,CC(C)CCOc1ccc(C(=O)Nc2sc3c(c2C#N)CCCCC3)cc1,135%
6,CCOc1ccc(C(=O)c2cn(CC(=O)Nc3cc(OC)ccc3OC)c3cc(OC)c(OC)cc3c2=O)cc1,68%
7,Oc1c(C(c2ccccc2)N2CCC3(CC2)OCCO3)sc2nc(-c3ccco3)nn12 (stereo not given),73%
8,COc1cccc(CNC(=O)c2cc(S(=O)(=O)N3CCCCC3)cn2C)c1,-2% (active)
9,CCOc1ccc(C(=O)/C=C/c2cn(CC(O)CN3CCc4ccccc43)c3ccccc23)cc1 (stereo not given),69%
10,CCN(C(=O)c1cc2c(=O)oc3ccccc3c2s1)c1cccc(C(F)(F)F)c1,131%
11,CCOC(=O)c1c(NC(=O)CCCOc2ccc(C(C)(C)C)cc2)sc2c1CCC2,7% (active)
12,O=C(c1cn(CCOc2ccccc2F)c2ccccc12)C1CCCCC1,3% (active)
13,Cc1cccc(CNC(=O)CCCN2C(=O)CCn3nc(-c4cn(C)c5ccccc45)cc32)c1,-6% (active)
14,CCOC(=O)c1cnc2ccc(OC)cc2c1NCCc1ccc(OC)c(OC)c1,78%
15,Cc1ccc(NC(=O)c2cnn3c(C(F)F)cc(-c4ccccc4)nc23)cc1F,86%
16,COC(=O)c1scc(-c2ccc(C)cc2)c1S(=O)(=O)N1CCN(c2ccccc2)CC1,64%
17,O=C(Nc1cccc(C(=O)N2CCCCC2)c1)c1nsc2ccccc12,65%
18,COc1ccc(CNC(=O)c2cc(-c3ccc(C)c(C)c3)n[nH]2)cc1,67%
19,Cc1cccc(-c2nc3scc(CCNC(=O)c4ccc(Br)o4)n3n2)c1,74%
20,Cc1cc2nsnc2c(S(=O)(=O)NCC(=O)O)c1C,99%
21,COc1ccc2c(c1)c1c(c(=O)n(-c3ccc(F)c(Cl)c3)c(=O)n1Cc1cccc(C)c1)n2C,71%
22,Cc1ccc(-n2ncc3c(NCCc4ccccc4)ncnc32)cc1Cl,65%
23,Cc1ccc(CN2CCN(C3CCN(C(=O)OC(C)(C)C)CC3)C(=O)C2=O)cc1,124%
24,O=C(NC1CC(=O)N(c2ccc(Cl)cc2)C1)c1ccc(S(=O)(=O)N2CCCC2)cc1 (stereo not given),127%

row,SMILES,survival
1,CCC(=O)N1c2ccc(S(=O)(=O)CCC(=O)NCc3cccc(OC)c3)cc2CC1C (stereo not given),82%
2,CC1=C(C(=O)Nc2ccc(C)cc2C)C(c2cccs2)n2nc(SCc3ccccc3Cl)nc2N1 (stereo not given),76%
3,CCOC(=O)C1CCN(c2nc(-c3ccc(Br)cc3)nc3ccccc23)CC1,75%
4,NCC1OCCc2ccccc21 (stereo not given),114%
5,CCc1ccc(NS(=O)(=O)c2ccc(C(=O)N(C)C)s2)cc1,64%
6,O=c1cc(O)c2ccccc2[nH]1,135%
7,Cc1ccccc1Nc1c(-c2ccc(Br)o2)nc2ccc(Cl)cn12,10% (active)
8,Cc1nn(CCC(=O)Nc2cccc(C#N)c2)c(C)c1S(=O)(=O)N1CCC(C)CC1,69%
9,CCn1cc(C(=O)NCCCN(CC(C)C)CC(C)C)c(=O)c2cc(S(=O)(=O)N3CCc4ccccc4C3)ccc21,80%
10,CCCCNc1nc(Oc2ccc(=O)n(C)n2)nc(N(C)C)n1,83%
11,COc1cccc(NC(=O)CSc2ncc3c(n2)-c2ccc(Cl)cc2N(C)S3(=O)=O)c1,10% (active)
12,CCC(C)Cn1c(COc2ccc(OC)cc2)nc2ccccc21 (stereo not given),-1% (active)
13,CCn1c(C(=O)NCc2cccc(Br)c2)cc2oc3ccccc3c21,7% (active)
14,Cc1c(Cl)cccc1NC(=O)C(=O)NCCc1csc2nc(-c3ccccc3F)nn12,1% (active)
15,COc1ccc(CNC(=O)CSc2nc(-c3ccc(OC)cc3)cc(C(F)(F)F)n2)cc1,93%
16,O=C(c1cc(-c2ccccc2)on1)N1CCCCC1,113%
17,CCOc1ccc(Nc2c(S(=O)(=O)c3ccccc3)cnc3ccc(CC)cc23)cc1,4% (active)
18,COc1cccc(NC(=O)Cn2c(=O)ccc3cc(S(=O)(=O)N4CCC(C)CC4)ccc32)c1,73%
19,COc1ccc(-c2nc(SCC(=O)Nc3ccc4c(c3)OCCO4)c(-c3ccc(F)cc3)[nH]2)cc1OC,62%
20,Cc1ccc(CCNC(=O)Cn2ncc3c([nH]c4ccccc43)c2=O)cc1,66%
21,CC(=O)c1ccc(NC(=O)COCc2cc(-c3ccco3)on2)cc1,129%
22,Cc1cc(N2CCN(c3cccc(C(F)(F)F)c3)CC2)n2nc(-c3ccccc3)nc2n1,87%
23,COc1cccc(NS(=O)(=O)c2ccc3c(c2)N(C)C(=O)CC(=O)N3C)c1,78%
